MEKK3 PB1 HTS: raises or lowers MEK5 binding to the human MEKK3 PB1 domain; bead-based flow cytometry, Alexa488-MEK5 binding to MEKK3; actives lie on both sides; 0 = blocked by unlabeled MEK5, 100 = vehicle; binding response (% of control), % at 10 µM; 1.4% of 290,000 active;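 active = binding response more than 3 SD above or below the average of its plate-row segment, actives on both sides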;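 note: Alexa488 bead fluorescence after subtracting the streptavidin-only scavenger bead signal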
MEKK2 WT-MEK5: raises or lowers MEK5 binding to wildtype human MEKK2 PB1 domain | Q9Y2U5 | binding response (% of control), % at 10 µM | bead flow cytometry, Alexa488-MEK5 binding to MEKK2 WT; actives lie on both sides | 1.1% of 290,000 active; in the data active = binding response below about 67% or above about 130%
CRFBP-R2 agonist: agonists of human CRF-binding protein/CRF-R2 receptor complex; HEK293 CRF-R2/CRF-BP, calcium dye fluorescence (FLIPR); percent of saturating CRF peptide response; activation, % at 13.2 µM; 0.46% of 350,000 active;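 active = activation of at least 50%, plus an integration ratio under a set limit after plate pattern correction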;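 note: plate controls were neutral control wells without compound for no effect and CRF at EC100 for full effect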
MEKK2mut PB1 HTS: signal of MEK5 binding to mutant human MEKK2 PB1 domain. percent response, % at 10 µM. bead flow cytometry, Alexa488-MEK5 binding to MEKK2 mutant. AID 1530. 0.35% of 290,000 active; in the data active = percent response above about 24%, passing the limit was not always enough
CRFBP-R2 block: blocks CRF-induced signaling of the CRF-BP/CRF-R2 complex. HEK293 CRF-R2/CRF-BP, CRF-induced calcium fluorescence. 0.59% of 350,000 active. AID 588475. inhibition, % at 11.8 µM;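 active = inhibition of the ligand-induced calcium signal above about 50% at the single tested concentration, limit read from the data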
ABCB6 inh MLPCN: blocks the human ABCB6 transporter. fluorescence ratio to DMSO, % at 10 µM. AID 602162. K562-ABCB6 porphyrin accumulation, flow cytometry, 1 h; active compounds read low. Q9NP58. 0.19% of 360,000 active;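 active = fluorescence ratio to DMSO below 75%, the collection mean minus 3 SD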;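 note: signal is porphyrin accumulated inside mitochondria; 100% equals median channel fluorescence of DMSO control wells; lower ratio means ABCB6 inhibition with less porphyrin fluorescence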
Target sequence (Q9NP58 whole entry, looked up): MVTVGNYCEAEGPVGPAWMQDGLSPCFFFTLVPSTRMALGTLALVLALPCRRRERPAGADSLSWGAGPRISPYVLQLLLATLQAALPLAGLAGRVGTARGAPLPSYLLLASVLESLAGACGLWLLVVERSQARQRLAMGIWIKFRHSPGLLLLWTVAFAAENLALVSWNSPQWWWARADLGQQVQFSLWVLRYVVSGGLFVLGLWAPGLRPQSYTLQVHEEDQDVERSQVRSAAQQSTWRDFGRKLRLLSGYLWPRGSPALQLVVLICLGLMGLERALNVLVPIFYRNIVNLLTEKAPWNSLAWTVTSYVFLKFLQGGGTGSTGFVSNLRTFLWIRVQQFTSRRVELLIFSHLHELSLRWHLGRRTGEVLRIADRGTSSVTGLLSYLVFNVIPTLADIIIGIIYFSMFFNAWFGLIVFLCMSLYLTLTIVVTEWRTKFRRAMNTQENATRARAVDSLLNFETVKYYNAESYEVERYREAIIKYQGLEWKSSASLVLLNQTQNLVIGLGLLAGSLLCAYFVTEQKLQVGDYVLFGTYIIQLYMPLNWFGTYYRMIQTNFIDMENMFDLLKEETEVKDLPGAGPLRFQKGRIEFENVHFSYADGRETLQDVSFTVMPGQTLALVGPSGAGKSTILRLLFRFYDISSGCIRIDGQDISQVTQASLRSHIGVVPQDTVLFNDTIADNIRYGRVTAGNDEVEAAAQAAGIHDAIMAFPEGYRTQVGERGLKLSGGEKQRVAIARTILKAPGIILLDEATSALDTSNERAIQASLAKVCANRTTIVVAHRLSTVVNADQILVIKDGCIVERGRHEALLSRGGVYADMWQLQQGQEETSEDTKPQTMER
MEKK2wt confirm: raises or lowers MEK5 binding to wildtype human MEKK2, retest; shares compounds with MEKK3 PB1 HTS; bead flow cytometry, Alexa488-MEK5 binding to MEKK2 WT; actives lie on both sides; binding response (% of control), % at 10 µM; 2.4% of 5,900 active; AID 1892; in the data active = binding response below about 16% or above about 210%; inactive = in between
MEKK2mut-MEK5: signal of MEK5 binding to mutant human MEKK2, retest; shares compounds with MEKK3 PB1 HTS; bead flow cytometry, Alexa488-MEK5 binding to MEKK2 mutant; percent response, % at 10 µM; 2% of 5,900 active; in the data active = percent response mostly above about 71%, no sharp cut-off; inactive = mostly below about 38%;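 note: higher means compound restores mutant binding toward wildtype level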
MEKK3-MEK5 inh: confirmation of inhibitors of MEK5 binding to human MEKK3. binding response (% of control), % at 10 µM. bead flow cytometry, Alexa488-MEK5 binding to MEKK3; active compounds read low. AID 1894. shares compounds with MEKK3 PB1 HTS. 1.8% of 5,900 active;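 active = binding response below 72% of control, or above a set upper limit, though filed actives all read lower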;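 note: 100% = DMSO only wells and 0% = binding blocked by excess unlabeled MEK5; lower values mean stronger disruption of MEK5 binding to MEKK3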
Numbers without * were called inactive; x = not tested or not shown; [ ] = remark or other dose. Only some compounds are listed: those with a hit (about 2.9% of all), similar ones and a draw of the others.

SMILES | MEKK3 PB1 HTS | MEKK2 WT-MEK5 | CRFBP-R2 agonist | MEKK2mut PB1 HTS | CRFBP-R2 block | ABCB6 inh MLPCN | MEKK2wt confirm | MEKK2mut-MEK5 | MEKK3-MEK5 inh
COc1ccc(C2CC(c3cccs3)=NN2C(=O)CSc2nc3ccccc3s2)cc1 (stereo not given) | 130.0* | 99.0 | 0.7 | -1.0 | -12.0 | 93.0 | 93.0 | -6.0 | 99.0
CCOC(=O)c1ccc(NC(=S)NC(=O)C2CCCC2)cc1 | 100.0 | 99.0 | 1.5 | -3.0 | -5.5 | 99.0 | x | x | x
NCC1CC2c3ccccc3C1c1ccccc12 (stereo not given) | 104.0 | 106.0 | -0.1 | 5.0 | 5.7 | 77.0 | x | x | x
CCOCCCn1c(=S)[nH]c2cc(C(=O)N3CCN(C)CC3)ccc2c1=O | 70.0*[inhibitor] | 80.0 | 0.4 | -14.0 | -17.8 | 93.0 | 93.0 | -11.0 | 95.0
Clc1ccc(C[n+]2cc(-c3ccccc3)n3c2CCC3)cc1Cl | 95.0 | 105.0 | -1.5 | -1.0 | 23.6 | 92.0 | x | x | x
CCN(CC)c1ccc(C(=O)NNC(=O)CCNC(=O)c2ccccc2)cc1 | x | x | 0.4 | x | -6.5 | 97.0 | x | x | x
N#Cc1cccc(NC(=O)CC2CCCCC2)c1 | 100.0 | -3.0*[inhibitor] | 0.7 | -34.0 | -6.5 | 92.0 | 97.0 | -1.0 | 101.0
CCOC(=O)CN1C=C(c2ccc3ccccc3n2)C(C[N+](=O)[O-])c2ccccc21 (stereo not given) | 103.0 | 67.0* | 32.1 | 82.0* | -10.5 | 339.0 | 102.0 | -10.0 | 96.0
O=C1c2ccccc2C(=O)N1/N=C/c1ccc(Oc2ccc([N+](=O)[O-])cn2)cc1 | 86.0 | 91.0 | 0.0 | -8.0 | -1.5 | 89.0 | x | x | x
Cc1oc2c(CN3CCCCC3)c(O)ccc2c(=O)c1-c1ccc(Cl)cc1 | 107.0 | 112.0 | -0.3 | 8.0 | 0.8 | 97.0 | x | x | x
CCOC(=O)c1ccc(NC(=S)NC2CCCC2)cc1 | 65.0*[inhibitor] | 95.0 | 34.7 | -1.0 | 1.9 | 97.0 | 99.0 | -2.0 | 99.0
O=[N+]([O-])c1cc(C(F)(F)F)cc([N+](=O)[O-])c1NCc1cccnc1 | 99.0 | 95.0 | 6.8 | 8.0 | 3.0 | 103.0 | x | x | x
Cc1ccccc1NC1=NC(=S)N(CC(N)=O)C12CCOC(C)(C)C2 (stereo not given) | 47.0*[inhibitor] | 48.0 | 0.0 | -8.0 | -0.1 | 92.0 | 99.0 | 1.0 | 104.0
Cc1cc(C)c(C)c(S(=O)(=O)N2CCC(C(=O)OCC(=O)NC3CCS(=O)(=O)C3)CC2)c1C (stereo not given) | x | x | -0.9 | x | -0.6 | 96.0 | x | x | x
Cc1ccccc1C(=O)NC(=S)Nc1ccc2[nH]c(=O)[nH]c2c1 | 135.0* | 117.0 | -0.7 | 3.0 | -11.1 | 99.0 | 96.0 | -1.0 | 99.0
Cc1ccc[n+](Cc2ccc([N+](=O)[O-])cc2)c1 | 97.0 | 105.0 | -1.2 | -1.0 | 9.4 | 103.0 | x | x | x
COC(=O)C1CCN(C(=O)CN2C(=O)NC(CCc3ccccc3)C2=O)CC1 (stereo not given) | 122.0* | 124.0 | -0.2 | 9.0 | -10.7 | 100.0 | 99.0 | -1.0 | 103.0
Fc1ccc(NC(=S)NCc2cccnc2)cc1 | 47.0*[inhibitor] | 56.0 | -3.7 | -14.0 | 24.9 | 92.0 | 103.0 | -3.0 | 102.0
COc1ccc(C2=NN(CC(=O)NCc3ccco3)C(=O)CC2)cc1 | 130.0* | 108.0 | -1.0 | 0.0 | -4.7 | 96.0 | 105.0 | 3.0 | 102.0
CCOC(=O)c1ccc(N2NC(=O)/C(=C/c3ccc(OC(=O)c4ccco4)c(OC)c3)C2=O)cc1 | 100.0 | 88.0 | x | -2.0 | x | x | x | x | x
COc1ccc(NC(=O)c2sc3nc(Cc4ccccc4)cc(C(F)(F)F)c3c2N)cc1OC | 159.0* | 110.0 | 4.9 | 2.0 | -36.3 | 97.0 | 39.0 | -25.0 | 35.0*
O=C1CC(c2ccc3c(c2)OCCO3)Oc2ccc([N+](=O)[O-])cc21 (stereo not given) | 109.0 | 134.0* | 3.5 | 17.0 | -1.6 | 95.0 | 93.0 | -27.0 | 95.0
Cc1c(C(=O)NNS(=O)(=O)c2ccccc2)sc(=S)n1C | 139.0* | 113.0 | 0.5 | 0.0 | 4.5 | 100.0 | 97.0 | -5.0 | 102.0
CC(=O)c1c(C)[nH]c(C(=O)Nc2ccccn2)c1C | 95.0 | 97.0 | 0.3 | -6.0 | 5.2 | 97.0 | x | x | x
CC(C)c1cc(-c2cc(C(=O)Nc3ccccc3)on2)nc(NCC2CC2)n1 | 102.0 | 103.0 | x | 1.0 | x | x | x | x | x
SMILES | MEKK3 PB1 HTS | MEKK2 WT-MEK5 | CRFBP-R2 agonist | MEKK2mut PB1 HTS | CRFBP-R2 block | ABCB6 inh MLPCN | MEKK2wt confirm | MEKK2mut-MEK5 | MEKK3-MEK5 inh
CCOP(=O)(OCC)C(Nc1cccc(C(F)(F)F)c1)c1ccc(C)cc1 (stereo not given) | 66.0*[inhibitor] | 103.0 | -3.3 | 0.0 | -97.8 | 104.0 | 103.0 | 2.0 | 108.0
CC(C)c1ccc(N2C(=O)CC(Sc3ncn[nH]3)C2=O)cc1 (stereo not given) | 107.0 | 112.0 | 3.5 | 4.0 | 0.9 | 101.0 | x | x | x
COCC(=O)N1CCC(Oc2ccc(C(=O)N3CCN(C)C[C@@H]3C(C)C)cc2)CC1 | 102.0 | 101.0 | -0.9 | 3.0 | 5.8 | 102.0 | x | x | x
CCn1c(CC(=O)Nc2ccc(Cl)c(Cl)c2)nnc1SCc1ccc(Cl)cc1 | 8.0*[inhibitor] | 14.0*[inhibitor] | -1.4 | 2.0 | 21.9 | 108.0 | 107.0 | 3.0 | 106.0
COC(=O)CSc1nnc2cc(C)c3ccccc3n12 | 46.0*[inhibitor] | 41.0*[inhibitor] | 1.1 | -12.0 | -6.6 | 77.0 | 100.0 | -4.0 | 99.0
Cc1onc(-c2ccccc2)c1C(=O)NCc1ccc2c(c1)OCO2 | 102.0 | -6.0*[inhibitor] | -0.9 | 1.0 | -11.9 | 98.0 | 105.0 | 2.0 | 104.0
COc1ccc(/C=C2\CCC(C3CCCC3)C2=O)c(OC)c1OC (stereo not given) | 102.0 | 104.0 | 2.0 | 5.0 | 4.3 | 117.0 | x | x | x
CN(C)S(=O)(=O)c1ccc2c(c1)C(=NNC(N)=O)c1cc(S(=O)(=O)N(C)C)ccc1-2 | 97.0 | 99.0 | -0.8 | -3.0 | -5.2 | 99.0 | x | x | x
N/C(=N\OC(=O)c1ccc([N+](=O)[O-])cc1)c1cccnc1 | 125.0 | 110.0 | 0.3 | 2.0 | 2.0 | 103.0 | x | x | x
CN(C)CCCNc1cc(C(C)(C)C)nc2c(-c3ccccc3)cnn12 | 88.0 | 156.0* | 0.4 | 22.0 | -21.9 | 92.0 | 168.0 | 51.0 | 103.0
Cc1ccc(S(=O)(=O)N2CCCCC2)cc1NC(=O)CSc1nncn1-c1ccccc1 | 95.0 | x | 2.4 | 107.0* | -1.0 | 99.0 | 107.0 | 7.0 | 104.0
CC(C)(C)c1cc(NS(=O)(=O)c2ccc3c(c2)OCCO3)on1 | 101.0 | 101.0 | -1.7 | -2.0 | -6.0 | 87.0 | x | x | x
